Source: PubChem BioAssay
ATG4B inhibitor – ATG4B (human) cysteine protease inhibition. ATG4B cleavage of LC3-PLA2, NBD-HPC fluorescence, 1 h. inhibition, % at 8.33 µM. hit rate 0.51% among 340,000; in the data active = inhibition above about 40%
Target sequence (Q9Y4P1 whole entry, looked up): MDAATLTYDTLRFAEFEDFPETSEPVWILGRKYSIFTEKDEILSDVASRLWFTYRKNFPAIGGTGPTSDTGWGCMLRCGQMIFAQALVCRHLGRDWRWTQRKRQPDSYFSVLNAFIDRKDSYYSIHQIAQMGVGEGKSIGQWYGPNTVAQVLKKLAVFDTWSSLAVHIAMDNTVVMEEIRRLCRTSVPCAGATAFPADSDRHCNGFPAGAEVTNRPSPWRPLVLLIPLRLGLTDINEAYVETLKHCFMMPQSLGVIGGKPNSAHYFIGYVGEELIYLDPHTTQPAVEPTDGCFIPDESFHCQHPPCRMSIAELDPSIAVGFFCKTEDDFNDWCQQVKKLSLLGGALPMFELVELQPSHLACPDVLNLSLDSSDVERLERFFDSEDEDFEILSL
tim23-1 inh – tim23-1 yeast growth inhibition; hit rate 1.3% among 330,000; inhibition, % at 20 µM; AID 463212; S. cerevisiae tim23-1 growth, BacTiter-Glo luminescence, 24 h;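 active = growth inhibition of the mutant yeast at or above 50%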;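 note: temperature-sensitive mutant grown at 25 °C; plate controls were DMSO-treated mutant yeast for no effect and medium wells lacking yeast for full effect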
SKKanGAS inh – blocks kanamycin growth of S. pyogenes SKKanGAS strain | hit rate 1.3% among 300,000 | inhibition, % at 7.5 µM | AID 1662 | BacTiter-Glo, 6 h;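 active = mean replicate score, as percent of positive control median, at least 50; inconclusive = mean below 50 but one replicate at or above 50; inactive = mean and every replicate below 50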;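 note: strain carries kanamycin resistance gene driven by streptokinase promoter and grows in 40 µg/ml kanamycin; loss of luminescence reflects streptokinase promoter inhibition or plain growth inhibition; 0% = median of DMSO wells and 100% = positive control at its reference dose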
tim10-1 inh – growth inhibitors of tim10-1 mutant yeast; S. cerevisiae tim10-1 ts strain growth, BacTiter-Glo, 24 h; inhibition, % at 20 µM; hit rate 2.2% among 330,000;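 active = inhibition of at least 40%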;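 note: mutant grown at 25 °C; 0% = DMSO wells with yeast and 100% = wells holding no yeast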
TIM10 inh – growth inhibitors of TIM10 yeast strain | hit rate 1.4% among 330,000 | S. cerevisiae TIM10 strain growth, BacTiter-Glo luminescence, 24 h | AID 463195 | inhibition, % at 10 µM;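 active = inhibition of 40% or more at the single tested concentration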;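 note: wild-type TIM10 isogenic control strain grown at permissive 25 °C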
PfHsp90 yeast 2 – inhibits growth of yeast expressing Plasmodium falciparum Hsp90. inhibition, % at 9.4 µM. S. cerevisiae expressing PfHsp90, BacTiter-Glo ATP, 48 h; yeast lacking PDR1 and PDR3 efflux regulators. AID 504621. hit rate 0.32% among 310,000;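 active = every replicate shows inhibition above about 80%, whatever the replicate mean, limit read from the data; inconclusive = mean inhibition reaches the set limit but some replicate falls short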;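 note: 0% = DMSO neutral controls and 100% = 20 µM radicicol positive controls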
tim10-1 confirm – confirmation of tim10-1 mutant yeast growth inhibitors. shares compounds with tim10-1 inh. S. cerevisiae tim10-1 ts strain growth, BacTiter-Glo, 24 h. inhibition, % at 20 µM. hit rate 56% among 7,400. AID 463213;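 active = inhibition of yeast growth at or above a set limit in either of two repeat tests at 20 µM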;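 note: tim10-1 mutant grown at permissive 25 °C to find synthetic lethal compounds; 0% = DMSO yeast wells and 100% = medium wells without yeast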
tim10 confirm – confirmation of TIM10 yeast growth inhibitors. shares compounds with TIM10 inh. S. cerevisiae tim10 strain growth, BacTiter-Glo luminescence, 24 h. inhibition, % at 10 µM. hit rate 63% among 4,600;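 active = inhibition of yeast growth at or above a set limit in either of two replicates at 10 µM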;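 note: this counterscreen used the strain with wild-type TIM10; 0% = yeast with DMSO and 100% = medium wells lacking yeast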
tim23-1 conf – tim23-1 yeast growth inhibition, confirmed; shares compounds with tim23-1 inh; S. cerevisiae tim23-1 growth, BacTiter-Glo luminescence, 24 h; inhibition, % at 20 µM; hit rate 83% among 4,400;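 active = inhibition above about 39% in either of two replicate wells at 20 µM, limit read from the data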;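 note: temperature-sensitive tim23-1 mutant grown at 25 °C; 0% = DMSO wells with yeast and 100% = medium wells without yeast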
* = called active by the depositor; ? = inconclusive; . = no result given. A selection: hits, their analogues and other compounds. The true share with any hit is near 4.7%.

SMILES	ATG4B inhibitor	tim23-1 inh	SKKanGAS inh	tim10-1 inh	TIM10 inh	PfHsp90 yeast 2	tim10-1 confirm	tim10 confirm	tim23-1 conf
Cc1[nH]n(C(N)=S)c(=O)c1N=Nc1ccc([N+](=O)[O-])cc1Cl	1	58*	6	45*	23	-23	52*	.	67*
CC(NC(=O)Cc1ccccc1)C(c1ccccc1)N1CCOCC1 (stereo not given)	-4	7	1	7	-2	-1	.	.	.
CC1CCCCC1NC(=O)/C(C#N)=C/c1ccc(F)c(F)c1 (stereo not given)	11	54*	11	48*	59*	10	59*	70*	46*
Cc1nc(N2CCN(c3ccccc3O)CC2)c2c(-c3ccccc3)csc2n1	-9	51*	?	42*	33	-40	32*	.	48*
N#Cc1ccc(OCc2cccc(S(=O)(=O)N3CCOCC3)c2)cc1	-9	8	-4	9	-5	-25	.	.	.
N/C(Cc1cccc2ccccc12)=N\OC(=O)c1ccccc1F	14	67*	20	55*	61*	-3	50*	71*	76*
COC(=O)c1cccc(NC(=S)NCc2ccco2)c1	-4	-8	-2	-21	-19	21	.	.	.
COc1ccc(CNC(=O)CSc2nnc3c(n2)[nH]c2ccc(C)cc23)cc1	6	6	20	-13	7	26	.	.	.
CN(C)c1ccc(/C=N\NC(=S)SCN2C(=O)C3CCC(C)(C2=O)C3(C)C)cc1 (stereo not given)	-10	53*	.	61*	53*	-21	52*	-20	47*
Cc1ccc2c(=O)cc(C(=O)Nc3ccc(S(=O)(=O)Nc4onc(C)c4C)cc3)oc2c1	-4	2	3	-11	6	16	.	.	.
NC(=O)NC(=O)C(Nc1ccc(N2CCCCC2)cc1)c1ccccc1 (stereo not given)	-6	11	1	-3	-5	-12	.	.	.
S=C(NCc1ccco1)N1CCN(Cc2ccc(Cl)cc2Cl)CC1	4	70*	2	51*	48*	-9	54*	43*	62*
COc1ccc(Nc2cc(C)c3cc([N+](=O)[O-])ccc3n2)cc1	0	51*	3	53*	37	-1	53*	.	67*
Cc1cc(C)c2cc(C=O)c(Cl)nc2c1	3	67*	.	45*	51*	-7	40*	32*	78*
S=C(N/N=C/c1cccs1)NC1CC2CCC1C2 (stereo not given)	7	72*	43	48*	50*	5	46*	60*	58*
COC(=O)c1cc(C(=O)OC)cc(S(=O)(=O)Nc2ccc(Cl)c(N)c2)c1	-5	-10	5	-2	1	-22	.	.	.
S=C(Nc1ccccn1)NC1CCCCC1	2	37	38	40	9	-27	6	.	.
CCC(C(=O)O/N=C(\N)c1ccccc1)c1ccccc1 (stereo not given)	-5	56*	28	56*	54*	-31	53*	49*	43*
Cc1cccc(/C=N/NC(=O)c2ccc3c(c2)OCCO3)c1O	.	63*	91*	50*	65*	19	46*	68*	76*
Cc1cc2cc(CCNC(=O)c3ccc(C)c([N+](=O)[O-])c3)c(=O)[nH]c2cc1C	-5	9	1	0	10	3	.	.	.
O=C(Nc1ccc(Nc2ccccc2)cc1)c1ccc(Br)o1	5	52*	17	41*	39	4	33*	.	80*
CN=C1S/C(=C\c2ccc(O)c(OC)c2)C(=O)N1C	-16	31	9	31	27	.	.	.	.
O=C(COC(=O)C1CCCC1)NCc1ccc(Cl)cc1	2	3	6	-10	-6	9	.	.	.
Cc1cc(C)n(C2CC(=O)N(c3cc(Cl)cc(Cl)c3)C2=O)n1 (stereo not given)	-7	8	-6	-2	-8	14	.	.	.
O=[N+]([O-])c1cnc2ccccc2c1	4	17	1	14	0	-10	.	.	.
SMILES	ATG4B inhibitor	tim23-1 inh	SKKanGAS inh	tim10-1 inh	TIM10 inh	PfHsp90 yeast 2	tim10-1 confirm	tim10 confirm	tim23-1 conf
Cc1ccc(/C(N)=N/OC(=O)Cc2cccc3ccccc23)cc1	9	50*	-8	57*	62*	-6	58*	54*	46*
Cc1ccc2[nH]c(CN3CCC(CO)(CC4CCCCO4)CC3)c(C)c2c1 (stereo not given)	-2	17	-22	23	13	12	.	.	.
CC(=O)n1cc(N(C(=O)CCl)c2ccc(Cl)cc2)c2ccccc21	4	64*	14	48*	34	.	46*	.	41*
N/C(=N\OC(=O)c1ccc(Br)o1)c1cccnc1	-2	25	-2	26	0	-11	.	.	.
COc1ccc(Cl)cc1Nc1nc(-c2sc(NC(=O)CC(C)C)nc2C)cs1	-16	13	8	10	10	3	.	.	.
O=C(O)c1ccc([N+](=O)[O-])c2c1C(=O)c1ccccc1C2=O	-1	-1	-2	10	-12	-6	.	.	.
CS(=O)(=O)N(CC(=O)Nc1ccccc1F)C1CCCCC1	-4	12	0	17	7	9	.	.	.
COC(=O)c1ccccc1NC(=S)NC(=O)c1ccccc1C	20	59*	-1	71*	70*	.	65*	69*	-24
CCCCc1nnc(NC(=O)CN2C(=O)C3CCCCC3C2=O)s1 (stereo not given)	0	10	0	0	-3	.	.	.	.
Cc1ccccc1N1CCN(S(=O)(=O)c2ccccc2)CC1	37	30	2	25	30	-3	.	.	.
Fc1ccc(NC(=S)Nc2cccc3ccccc23)cc1	-4	52*	10	43*	24	-6	27	.	45*
CCn1c(O)c(/C=C2\C=NN=C2c2ccccc2)sc1=S	-2	50*	-9	51*	33	11	32*	.	54*
O=C(Oc1cccc2c(O)cccc12)c1ccccc1	14	79*	?	47*	-5	.	16	.	50*
COc1ccc(NC(=O)/C(C#N)=C/c2ncc([N+](=O)[O-])n2C)c(OC)c1	-11	84*	19	58*	25	15	66*	.	81*
Oc1ccc(Br)cc1/C=N/n1c(-c2ccccc2)n[nH]c1=S	9	57*	3	46*	22	-10	41*	.	59*
Cc1ccc(NC(=O)C(C)N2C(=O)C3CC=C(Cl)CC3C2=O)cc1 (stereo not given)	-5	-14	-8	-17	-34	-4	.	.	.
Cn1nc(-c2ccc(Cl)cc2)nc2c(=O)n(C)c(=O)nc1-2	.	77*	84*	93*	95*	.	92*	99*	80*
